Test results from PubChem BioAssay AID1851 (National Center for Advancing Translational Sciences (NCATS), 2009).
The whole screen tested about 16,000 compounds, of which about 5,700 (36%) were called active. Inconclusive results (about 24%) are left out. Calls follow the shape of the dose curve; as a rule, active = well fitted curve in the direction sought with a large enough effect; inconclusive = small, poorly fitted or top-dose-only effect, or effect the other way; inactive = no such curve, though single readings can be large or run the other way. The list shows a part of the results.

target: Cytochrome P450 1A2 (Homo sapiens) (UniProt P05177); test: Cytochrome panel assay with activity outcomes; conditions: recombinant CYP, pro-luciferin dealkylation, luminescence, p450-cyp1a2; series mostly up to 57.1 µM; activity, negative = inhibition: at the top concentration
% is scaled to controls: 0 for no effect and ±100 for the full control effect.

Cytochrome P450 1A2 (Homo sapiens), sequence (P05177 whole entry, looked up): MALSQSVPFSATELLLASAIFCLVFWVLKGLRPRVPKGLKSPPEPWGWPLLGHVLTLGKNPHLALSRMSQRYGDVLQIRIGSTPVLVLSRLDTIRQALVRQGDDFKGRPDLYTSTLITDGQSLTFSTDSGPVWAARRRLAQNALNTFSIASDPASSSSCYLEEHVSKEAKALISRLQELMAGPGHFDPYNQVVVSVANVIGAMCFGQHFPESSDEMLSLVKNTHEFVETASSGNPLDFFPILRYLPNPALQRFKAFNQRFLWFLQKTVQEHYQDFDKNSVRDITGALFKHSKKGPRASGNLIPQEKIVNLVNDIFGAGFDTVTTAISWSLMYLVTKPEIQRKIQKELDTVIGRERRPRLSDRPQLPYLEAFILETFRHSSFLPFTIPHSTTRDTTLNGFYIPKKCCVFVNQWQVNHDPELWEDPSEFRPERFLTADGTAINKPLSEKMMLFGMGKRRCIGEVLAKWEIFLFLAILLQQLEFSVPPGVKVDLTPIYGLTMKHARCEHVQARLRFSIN

activity, negative = inhibition, inactive:
Cc1cc(C)n2nc(SCN3C(=O)c4ccccc4C3=O)nc2n1 18.7% [at 11.4 µM]
O=C(O)CN(CCOCCOCCN(CC(=O)O)CC(=O)O)CC(=O)O -12.6%
O=C(O)c1nnsc1COCc1ccccc1 -12.2% [at 11.4 µM]
CC(C)=CCc1c(C)nc2ccccc2c1C(=O)O -22.6%
CSc1nc(Cl)cc(N(CCO)CCO)n1 0.0544%
N#Cc1c(N2CCN(C(=O)c3ccccc3Cl)CC2)nc(-c2ccccc2)c2c1CCCC2 -15.6%
O=C(Cn1cnc2ccccc21)NC(c1ccccc1)c1ccccc1 -4.72%
CC(=O)[C@H]([C@@H](c1ccccc1)N1CCOCC1)N1CCOCC1 2.19% [at 11.4 µM]
COCCCN=CC1=C(O)CC(C)(C)CC1=O -13.1%
O=C(NCC1CCCO1)c1ccc2c(=O)n(Cc3ccco3)c(SCC(=O)N3CCCC3)nc2c1 (configuration not stated) -4.77%
NCc1ccc(C(=O)O)cc1 -4.79% [at 2.29 µM]
N[C@@H](Cc1c[nH]c2ccccc12)C(=O)O -1.28%
CCn1cc(C(=O)O)c(=O)c2cc(F)c(N3CCNCC3)nc21 -10.1% [at 25.6 µM]
Cc1cccc(C)c1NC(=O)Nc1ccc(S(N)(=O)=O)cc1 -10.8% [at 2.29 µM]
CC(C)C(NC(=O)C1CCCCC1)C(=O)NC1CCN(Cc2ccccc2)CC1 (configuration not stated) -3.86%
CC(=O)N1CCC2(CCCN(c3ccccn3)C2)CC1 3.81%
COc1ccc(C[C@@](C)(N)C(=O)O)cc1OC -5.47% [at 25.6 µM]
C1CNCCOCCNCCN1 -0.3%
COc1cc(C2C(C#N)=C(N)N(Nc3ccccc3)C3=C2C(=O)CC(C)(C)C3)ccc1OCc1cccc(F)c1 (configuration not stated) -13.1%
O=C(O)C1CCN(c2ncccn2)CC1 -15.9%
Cc1ccc(S(=O)(=O)NCC2CCC(C(=O)O)CC2)cc1 (configuration not stated) 0.756%
CCC(=O)NC(NC(=O)CC)C(Cl)Cl -1.98%
Nc1c(OCC(=O)O)ccc2cc(S(=O)(=O)O)ccc12 -5.41% [at 11.4 µM]
CC1(C)S[C@@H]2[C@H](NC(=O)[C@@H](NC(=O)N3CCNC3=O)c3ccccc3)C(=O)N2[C@H]1C(=O)O 1.79% [at 25.6 µM]
Cc1cc(NC(=O)COC(=O)c2ccc(NS(=O)(=O)c3ccc(C)c(C)c3)cc2)no1 -13%
Nc1cccc2cc(S(=O)(=O)Nc3ccc(C(=O)O)cc3)ccc12 2.54% [at 11.4 µM]
CCCOc1ccc(Cn2c(C)nc([N+](=O)[O-])c2SCC(O)COC)cc1[N+](=O)[O-] (configuration not stated) -20.4%
C=CCC(C(=O)OC)(C(=O)OC)c1ccc([N+](=O)[O-])cn1 -1.25%
CCc1cc2c(=O)c(-c3nc4ccccc4n3C)c(C)oc2c(CN(CC)CC)c1O -17.4%
Nc1n[nH]c2ccccc12 -9.07% [at 2.29 µM]
Nc1ncnc2c1nc(Sc1ccc(Cl)cc1)n2[C@@H]1O[C@H]2COP(=O)(O)O[C@@H]2[C@H]1O -8.07%
CC(=O)OC[C@@H]1O[C@H](CCO/N=C(\C)CCN2CCc3nc(-c4ccccc4)c(-c4ccccc4)cc3C2)C=C[C@@H]1OC(C)=O 1.24% [at 11.4 µM]
COc1cc(C(=O)Nc2ccc(-c3nnc(-c4ccco4)o3)cc2)cc(OC)c1OC 14.3%
O=C(CN1C(=O)c2ccccc2S1(=O)=O)Nc1ccccc1 -18.7%
Cc1cc(CNC(=O)[C@@H]2C[C@H]2[C@@H](NP(=O)(c2ccccc2)c2ccccc2)c2ccccc2)nn1C -17.4%
O=S(=O)(c1ccccc1)N1CCC2(CCN(Cc3ccccc3)CC2)CC1 -2.85%
Cc1ccc(-c2nnc(-c3ccccc3S(=O)(=O)Cc3ccc(Cl)cc3)o2)cc1 -27.6%
COc1ccc(-c2nn(-c3ccccc3)cc2/C=N/NC(=O)c2ccc(Br)o2)cc1 -27.3%
CC(C)Oc1ccc(C2CC(=O)NC3=C2C(=O)CCC3)cc1 (configuration not stated) -14.5%
Cc1cc(NC(=O)c2ccc(S(=O)(=O)N(C)C)cc2)n(-c2ccccn2)n1 -5.86%
CC(C)CN=C(N)N=C(N)N -9.85% [at 11.4 µM]
CCn1c(SC)nnc1C1CCN(S(=O)(=O)c2ccc(OC)cc2)CC1 3.42%
O=C(NNC(=O)C1CCCCC1)c1cnccn1 5.27%
CC(C)Cc1nnc(NC(=O)c2ccc([N+](=O)[O-])cc2)s1 -16.6%
CCOC(=O)COc1c(OC)cc(Cl)cc1C1Nc2ccccc2C(=O)N1c1cccc(C)c1 (configuration not stated) -11.9%
CC(C)CC(=O)N[C@H](C(=O)N[C@H](C(=O)N[C@@H](CC(C)C)[C@H](O)CC(=O)N[C@@H](C)C(=O)N[C@@H](CC(C)C)[C@H](O)CC(=O)O)C(C)C)C(C)C 1.07% [at 25.6 µM]
O=C(N/N=C1/C[C@@H](O)[C@@H](O)[C@@H]2[C@@H]3C(=O)N(Cc4ccccc4)C(=O)[C@H]3CC[C@@H]12)OCc1ccccc1 -5.8% [at 11.4 µM]
O=C1[C@H]2[C@H]3[C@H](O)[C@H](O)C/C(=N/OC[C@@H](O)COCc4ccco4)[C@H]3CC[C@@H]2C(=O)N1Cc1ccccc1 -10.7% [at 11.4 µM]

AC50, active:
CC(=O)Nc1nc2ccccc2n1Cc1ccccc1 14100 nM
COc1ccccc1-c1nccc(-n2ccnc2)n1 158 nM
CCCCCCCCCCC/C=C\C(C)(C)/C=C\CCCC(=O)O 39800 nM
CN1CCN(c2nc(-c3ccoc3)nc3ccccc23)CC1 1260 nM
Cc1sc(N/N=C/c2cccnc2)nc1-c1ccccc1 63.1 nM
c1ccc(Nc2ncnc3ccc(-c4ccc5c(c4)OCO5)cc23)cc1 251 nM
Cc1ccc2nc(-c3ccccc3)cc(C(=O)NCCCn3ccnc3)c2c1 2820 nM
CSc1nnc(-c2sccc2OCc2ccccc2)n1C 7080 nM
CCOc1cc(/C=N/NC(=O)COc2cccc(C)c2)ccc1OC(=O)c1cccs1 11200 nM
Fc1ccc(Nc2nc(-c3ccoc3)nc3ccccc23)cc1 316 nM
CCNCc1cc(OCC)c(OCC(=O)NCCc2ccccc2)cc1Cl 1780 nM
CN(C)Cc1ccccc1-c1cc(NCc2cccs2)ncn1 25100 nM
O=C(Nc1ccc(Cl)cc1)N1CCc2[nH]c3ccccc3c2C1 3550 nM
CCn1c(N)nc2ccccc21 25100 nM
O=C(Nc1ccccc1)c1cc(-c2ccccc2Cl)no1 794 nM
CN(C)c1ccc(-c2cncnc2N(C)Cc2ccco2)cc1 631 nM
C/C(=N\OC(=O)NC1CCCCC1)c1sc(-c2ccccc2)nc1C 7080 nM
Cn1c(=O)c(-c2ccc(Cl)cc2)nc2cncnc21 25.1 nM
COCCn1c(=O)c(-c2ccc(Cl)cc2)nc2cnc(Oc3ccccc3)nc21 794 nM
CC(C)OC(=O)C1=C2SCC(=O)N2C(N)=C(C#N)C1 1260 nM
CSC1(SC2=NCCN2)SC2(NCCN2)S1 398 nM
CCOC(=O)c1cnc(-c2ccccc2)nc1Oc1ccc(Cl)cc1 200 nM
CSc1ccc2c(c1)[C@H](N1CCN(C)CC1)Cc1ccccc1S2 31600 nM
CCOc1ccc(N/N=C(/C#N)C(N)=O)cc1 5010 nM
O=[N+]([O-])c1cccc2cn[nH]c12 2510 nM
Cc1noc(C)c1-c1ccc2ncnc(N(C)C)c2c1 631 nM
COc1ccc(OC)c2c(=S)c3ccccc3[nH]c12 63.1 nM
CNc1nc(-c2c(C)noc2C)nc2ccccc12 50.1 nM
CCOc1nc(N2CCCCC2)nc(-n2cc(-c3ccccc3)nn2)n1 2510 nM
Cc1nc2c(C(=O)NCc3ccc4c(c3)OCO4)c[nH]n2c(=O)c1Cc1ccccc1F 12600 nM
COc1ccc(CNC(=O)Cc2csc(Nc3nc(=S)[nH]c4ccccc34)n2)cc1 4470 nM
CCCCOC(=O)Nc1ccc(C)c(Cl)c1 4470 nM
C#C[C@]1(O)CC[C@H]2[C@H]3CCC4=Cc5oncc5C[C@]4(C)[C@@H]3CC[C@]21C 12600 nM
Cc1cc(C)c(C#N)c(Oc2ccccc2)n1 3160 nM
CN(C)c1ccc(-c2nc3n(n2)C(c2cccnc2)C2=C(CC(C)(C)CC2=O)N3)cc1 (configuration not stated) 3160 nM
CCc1sc(-c2c(C#N)c(N)nc3c2CCCCCC3)cc1[N+](=O)[O-] 2000 nM
Cc1ccc(NCCC(=O)c2ccc(Cl)cc2)cc1 251 nM
CC1(C)CC(=O)C2=C(C1)Nc1cc3c(cc1C2c1ccc(F)cc1)OCO3 (configuration not stated) 6310 nM
CCOC(=O)c1cccc2c1-c1ccccc1/C2=N/O 1580 nM
CCOC(=O)C1=C2SCC(=O)N2C(N)=C(C#N)C1 1260 nM
Cc1noc(C)c1-c1ccc2ncnc(N(C)Cc3ccco3)c2c1 2510 nM
CC(=O)c1ccc(-n2c(CCC(=O)O)ccc2-c2cccs2)cc1 14100 nM
Cn1c(=O)c(-c2ccc(F)cc2)nc2cncnc21 158 nM
COC(=O)c1cc(C#N)c(Oc2ccc(OC)cc2)nc1C 4470 nM
